Screening results from PubChem.
CYP2C9 inhib: blockers of cytochrome P450 2C9 activity – biochemical, luminescence, ADME assay, primary screen; CYP2C9 Supersomes, luciferin-H conversion; inhibition, % at 5 µM; 96,000 tested, 20% active;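 active means blocking of liver enzyme CYP2C9 beyond about 50% at 5 µM, limit read from the data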
CYP2C9 activ: human CYP2C9 activators, primary screen, biochemical, luminescence | Cytochrome P450 2C9 (Homo sapiens), P11712 | AID 1024, 2008 | recombinant CYP2C9, luciferin-H conversion; stronger effect = higher value; factor 1 = untreated enzyme, 0 = blocked | activation factor at 5 µM | 96,000 tested, 1.4% active;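 active means activation factor of 2 or more for CYP2C9 at a 5 µM dose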;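 further: 0 = sulfaphenazole-blocked wells and 1 = vehicle-only wells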
Pyk2 oligo antag: antagonists of Pyk2 self-association, primary screen, Q293 cells, FERM NanoBiT luminescence, HTS; z-score (the deposit names both 25 µM and 10 µM); 99,000 tested, 0.83% active; stronger effect = lower value;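 active means Z-score of -3 or lower, scaled per plate to the spread of control and sample wells; inactive means z-score above -3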;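 further: negative z-score means lost luminescence so less FERM oligomerization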
Target sequence (Q14289 whole entry, looked up): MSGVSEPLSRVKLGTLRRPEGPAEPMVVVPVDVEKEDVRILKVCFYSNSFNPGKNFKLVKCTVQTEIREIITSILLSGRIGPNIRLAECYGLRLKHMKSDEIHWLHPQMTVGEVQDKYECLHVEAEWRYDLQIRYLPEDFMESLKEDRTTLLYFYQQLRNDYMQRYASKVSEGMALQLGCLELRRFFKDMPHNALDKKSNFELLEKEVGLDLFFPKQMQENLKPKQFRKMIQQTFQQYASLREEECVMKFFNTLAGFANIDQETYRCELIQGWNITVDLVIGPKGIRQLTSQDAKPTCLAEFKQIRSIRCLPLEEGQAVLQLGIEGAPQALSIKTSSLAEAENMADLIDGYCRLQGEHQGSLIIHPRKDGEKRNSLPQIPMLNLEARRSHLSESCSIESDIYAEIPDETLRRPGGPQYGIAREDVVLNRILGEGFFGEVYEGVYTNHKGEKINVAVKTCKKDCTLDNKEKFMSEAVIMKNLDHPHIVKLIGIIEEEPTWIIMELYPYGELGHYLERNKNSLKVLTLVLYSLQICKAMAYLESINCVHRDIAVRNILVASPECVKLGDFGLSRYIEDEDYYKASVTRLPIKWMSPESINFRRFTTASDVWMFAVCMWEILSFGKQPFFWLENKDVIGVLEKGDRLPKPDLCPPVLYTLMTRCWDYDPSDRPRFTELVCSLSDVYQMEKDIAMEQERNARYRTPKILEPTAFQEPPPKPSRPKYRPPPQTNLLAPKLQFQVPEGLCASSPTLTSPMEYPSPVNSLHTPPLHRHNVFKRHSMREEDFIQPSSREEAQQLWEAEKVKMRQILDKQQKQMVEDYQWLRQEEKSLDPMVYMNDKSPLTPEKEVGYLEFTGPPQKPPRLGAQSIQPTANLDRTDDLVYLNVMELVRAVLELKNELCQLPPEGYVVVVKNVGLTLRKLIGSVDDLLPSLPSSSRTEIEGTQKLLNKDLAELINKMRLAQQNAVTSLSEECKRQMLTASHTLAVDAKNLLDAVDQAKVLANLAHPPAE
CYP2C19 act: human CYP2C19 activators, primary screen, biochemical, luminescence; Cytochrome P450 2C19 (Homo sapiens), P33261; recombinant CYP2C19, luciferin-H EGE luminescence; stronger effect = higher value; 0 = fully inhibited enzyme, 1 = untreated enzyme; activation factor at 5 µM; 96,000 tested, under 10 active;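 active means activation factor of at least 2 at 5 µM in the primary screen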;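 further: 0 = wells with 2.5 mM tranylcypromine and 1 = vehicle-only wells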
CYP2C19 inh: blockers of cytochrome P450 2C19 activity – biochemical, luminescence, ADME assay, primary screen. P33261. CYP2C19 Supersomes, luciferin-H EGE luminescence, 30 min. inhibition, % at 5 µM. 96,000 tested, 21% active. AID 778, 2007;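 active means CYP2C19 inhibition above a set limit at 5 µM in the primary screen, cut at about 50% in these data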;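 further: plate controls were negative control wells for no effect and 2.5 mM tranylcypromine positive control for full effect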
* hit, by the source's call; / = not tested or not shown. This is a sample that favours compounds with a hit; in the whole collection about 28% have one here.

SMILES	CYP2C9 inhib	CYP2C9 activ	Pyk2 oligo antag	CYP2C19 act	CYP2C19 inh
CCCCc1ccc(NC(=O)OC)cc1	65*	0.4	-0.03	0.5	49
O=C(c1nn(Cc2ccccc2)c(=O)c2ccccc12)N1CCN(C/C=C/c2ccccc2)CC1	82*	0.2	-0.91	0.6	41
COc1ccc(S(=O)(=O)N/N=C(/C)c2cccc(NC(=O)c3ccccc3Cl)c2)cc1	95*	0	-0.12	0	97*
O=C1c2ccccc2C(O)(c2ncc[nH]2)N1C1CCCCC1 (stereo unspecified)	-9	1.1	1.6	1.1	-6
COc1cc(OC)c(C#N)c(S(=O)Cc2ccccc2)c1 (stereo unspecified)	-129	2.3*	-0.54	0	99*
Cc1ccc(CC2CC(=O)N(CCc3ccc4c(c3)OCO4)C2=O)cc1 (stereo unspecified)	10	0.9	-0.42	0.9	10
O=C1Oc2ccccc2C2(O)C3CCCCCC3C12 (stereo unspecified)	20	0.8	-0.36	0.1	95*
CCN1C(=O)C(CC(=O)N2CCN(C(c3ccccc3)c3ccccc3)CC2)N(CC)C1=O (stereo unspecified)	6	0.9	-0.78	0.9	10
O=C(Nc1ccon1)c1cc2c(s1)CCCCCC2	69*	0.3	-1.3	0.5	55*
CCN(CC)S(=O)(=O)c1ccc(N2CCCC2)c(C(=O)OCC(=O)/C(C#N)=C(\C)N)c1	82*	0.2	-1.3	0.2	80*
COc1cc([N+](=O)[O-])ccc1NC(=O)C[n+]1ccccc1C	8	0.9	-0.15	0.9	5
COc1ccc(C)cc1S(=O)(=O)N(C)CC(=O)Nc1ccc2c(c1)OCO2	86*	0.1	1.7	0.4	58*
O=C1C2C(C(=O)N1/N=C/c1ccco1)C1C=CC2C12CC2 (stereo unspecified)	7	0.9	0.57	0	99*
O=C(Nc1ccc(Cc2ccncc2)cc1)C1CC1	89*	0.1	0.41	0.2	84*
CCOC(=O)C1CCCN(C(=O)c2ccc(CNc3c(N4CCC(C)CC4)c(=O)c3=O)cc2)C1 (stereo unspecified)	55*	0.4	/	0.6	36
CC1CCC(NC(=O)C2c3ccccc3C(=O)N2CCCN2CCOCC2)CC1 (stereo unspecified)	8	0.9	0.28	1.1	-5
Cc1cccc(NC(=O)CSc2nnc(Cn3cnc4ccccc43)o2)c1	/	/	1.8	/	/
O=C(O)c1c(-c2ccccc2)c2oc3ccccc3c2[nH]c1=O	-4	1	1	1.1	-13
COc1ccc2cc(C)c3nnc(SCC(=O)Nc4nc(-c5ccccc5)cs4)n3c2c1	45	0.5	-0.77	0.6	40
CS(=O)(=O)N(CC(=O)NCCSc1ccc(Cl)cc1)c1ccc2c(c1)OCO2	62*	0.4	-0.24	0.3	69*
C=CCN(c1ccccc1)S(=O)(=O)c1ccc2c(c1)oc(=O)n2C	22	0.8	/	0.1	87*
O=C(Nc1nccs1)c1cc2c(s1)-c1ccccc1OC2	10	0.9	/	0.8	17
Cc1cc(OC(=O)c2cc(Cl)nc3ccccc23)ccc1Cl	8	0.9	1.5	1	1
CCOC(=O)c1sc(NC(=O)CSc2n[nH]c(-c3ccncc3)n2)c(C#N)c1C	51*	0.5	-2.1	1	4
Cc1ccc(OCc2nnc(SCC(=O)NCc3ccco3)n2C)cc1	/	/	1.1	/	/
SMILES	CYP2C9 inhib	CYP2C9 activ	Pyk2 oligo antag	CYP2C19 act	CYP2C19 inh
COc1ccc(S(=O)(=O)N2CCCCCC2)cc1	-12	1.1	0.19	0.5	51*
N#Cc1nc(-c2ccccc2Cl)oc1NCc1ccco1	83*	0.2	-1.4	0.4	64*
Cc1cccc(N2CCN(C(=O)CCCSc3nc4ccccc4[nH]3)CC2)c1C	44	0.6	-0.61	0.6	42
CSCC[C@H](NC(=O)CC(C)(C)C)c1nc2ccccc2[nH]1	14	0.9	-0.17	0.8	21
CCC(C)NC(=O)C1=C(C)C(=O)OC12CCC(C)CC2 (stereo unspecified)	39	0.6	/	0.2	82*
O=C(Nc1ccc(Cl)c(-c2nc3ccccc3[nH]2)c1)c1cccnc1	83*	0.2	-1.1	0.4	60*
CCOC(=O)C1CCN(Cc2ccc(F)cc2)CC1	/	/	0.51	/	/
CCOC(=O)N1CCN(C(=O)C2CCN(S(=O)(=O)c3cc(Cl)ccc3Cl)CC2)CC1	-143	2.4*	1.4	0.5	51*
O=C(COc1ccc2ccccc2c1Br)N1CCN(c2ccccn2)CC1	9	0.9	-1.3	0.2	84*
Nc1nc2c(s1)CC(c1ccccc1)CC2 (stereo unspecified)	45	0.6	0.26	0.3	69*
Clc1cccc(CSc2nnc(-c3sccc3-n3cccc3)o2)c1	-9	1.1	-3.2*	0.7	34
CS(=O)(=O)N(CCc1ccccc1)CC(=O)Nc1ccc(OCc2ccccc2)cc1	31	0.7	-0.01	0.6	40
Cc1ccc(-c2nnc(-c3ccccc3)o2)cc1	/	/	-0.01	/	/
CCn1c(SCC(=O)Nc2ccccc2C(=O)OC)nnc1-c1ccoc1C	20	0.8	-0.01	0.1	94*
Cc1cc2ccccc2c(=O)n1CC(=O)NCC(=O)N(C)C1CCCCC1	-7	1.1	-0.23	0.9	7
COc1ccc(OCCN2CCN(C3CC(=O)N(CCC(C)C)C3=O)CC2)cc1 (stereo unspecified)	3	1	0.88	0.7	25
O=C(Nc1ccc(N2CCCC2)c(Cl)c1)c1ccc2c(c1)OCCO2	/	/	0.88	/	/
COc1ccc(N2CCN(C(=O)C(Cc3ccccc3)n3cccc3)CC2)cc1 (stereo unspecified)	76*	0.2	/	0.1	93*
CCOC(=O)CCCNC(=O)COC(=O)CCC(=O)c1ccc(F)cc1	12	0.9	-0.53	0.9	7
CCNC(=O)C1CC(=O)N(Cc2ccc(F)cc2)C(=Nc2ccc(OC)cc2)S1 (stereo unspecified)	-56	1.6	-1.6	0.5	55*
O=C1CC(N2CCN(c3nc4ccccc4s3)CC2)C(=O)N1Cc1cccs1 (stereo unspecified)	69*	0.3	-1.6	0.5	48
Cc1ccccc1NC(=O)C1CCN(c2cc(-c3ccccc3)nc3ncnn23)CC1	/	/	-2.6	/	/
COc1ccc2nc(N3C(=O)CC(Cc4cc(C)cc(C)c4)C3=O)sc2c1 (stereo unspecified)	30	0.7	0.65	0.7	33
CC(=O)N1c2c(cc(Br)cc2S(=O)(=O)NCc2cccnc2)CC1C (stereo unspecified)	-12	1.1	0.21	0.9	6
CCCCn1c(=O)[nH]c(=O)c2c1nc(-c1ccncc1)n2CCOC	41	0.6	0.21	0.6	37
SMILES	CYP2C9 inhib	CYP2C9 activ	Pyk2 oligo antag	CYP2C19 act	CYP2C19 inh
CCOC(=O)c1cc(C#N)c(SCc2cccc3ccccc23)nc1C	-8	1.1	-0.47	1	0
CCOC(=O)C1=C(C)NC(=O)C(C(N)=O)C1c1ccccc1 (stereo unspecified)	11	0.9	0.72	0.9	8
C=CCc1cc(C=O)cc(OC)c1OCc1c(Cl)cccc1Cl	39	0.6	-0.9	0.9	7
O=C(CCCC(=O)N(c1ccc2c(c1)OCCO2)C(C(=O)NC1CCCCC1)c1ccc(Cl)cc1)Nc1ccccn1 (stereo unspecified)	52*	0.5	-0.94	0.5	55*
COC(=O)CSc1nc2sc3c(c2c(=O)n1-c1ccccc1)CCN(C)C3	6	0.9	-0.2	0.7	32
CCOC(=O)c1c(NC(=O)CSc2nnc(CNc3ccc(F)cc3)o2)sc(C)c1C	63*	0.4	0.67	0.9	12
CCN(CCNS(=O)(=O)c1ccc2[nH]c(=O)sc2c1)c1ccccc1	24	0.8	/	0	100*
CSc1ncccc1C(=O)OCC(=O)NC(=O)NCCC(C)C	-22	1.2	-0.03	0.8	16
